# Only some compounds are listed: those with a hit (about 2.6% of all), similar ones and a draw of the others.
# PABP1 MLLE inh: inhibitors of PABP1 MLLE–PAM2 peptide binding, primary screen, biochemical, fluorescence polarization, FITC-PAM2, GST-MLLE; inhibition, % at 20 µM; 360,000 compounds, 0.36% hits; in the data active = inhibition above about 35%, passing the limit was not always enough;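 also: plate controls were DMSO wells with GST-MLLE for no effect and wells lacking GST-MLLE protein for full effect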
# Target sequence (P11940 whole entry, looked up): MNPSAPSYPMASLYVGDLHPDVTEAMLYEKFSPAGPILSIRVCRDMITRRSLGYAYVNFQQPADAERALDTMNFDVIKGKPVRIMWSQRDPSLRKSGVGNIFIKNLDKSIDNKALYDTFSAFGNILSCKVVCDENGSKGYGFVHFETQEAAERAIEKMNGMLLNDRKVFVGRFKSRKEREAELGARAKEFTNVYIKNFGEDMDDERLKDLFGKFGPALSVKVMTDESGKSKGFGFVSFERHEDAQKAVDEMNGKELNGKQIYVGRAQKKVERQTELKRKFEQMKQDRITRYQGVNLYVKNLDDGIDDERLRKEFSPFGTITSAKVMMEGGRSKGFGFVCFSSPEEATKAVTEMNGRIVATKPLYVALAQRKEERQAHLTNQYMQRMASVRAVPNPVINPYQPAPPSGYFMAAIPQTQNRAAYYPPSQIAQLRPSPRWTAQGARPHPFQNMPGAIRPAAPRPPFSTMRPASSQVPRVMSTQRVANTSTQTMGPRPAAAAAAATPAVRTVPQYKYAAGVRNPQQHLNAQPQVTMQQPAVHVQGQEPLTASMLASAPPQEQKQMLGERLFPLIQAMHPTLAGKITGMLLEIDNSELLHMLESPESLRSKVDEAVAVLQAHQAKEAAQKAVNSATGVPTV
# ABCB6 inh 2: ABCB6 transporter inhibitors, primary screen, K562-ABCB6 cells, flow cytometry, MLPCN library; K562-ABCB6 porphyrin accumulation, 1 h; stronger effect = lower value; fluorescence ratio to DMSO, % at 10 µM; 360,000 compounds, 0.19% hits; AID 602162, 2011;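 active = fluorescence ratio to DMSO below 75%, the collection mean minus 3 SD; inconclusive = too few cells collected in the well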;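 also: signal is porphyrin accumulated inside mitochondria; 100% equals median channel fluorescence of DMSO control wells; lower ratio means ABCB6 inhibition with less porphyrin fluorescence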
# PABP polyA inh: PABP poly(A) RNA binding inhibitors, primary screen, biochemical, fluorescence polarization, uHTS; calls only at 35 µM; 290,000 compounds, 1% hits; AID 2014, 2009;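 also: calls also rest on retests at 20 µM and on dose response follow-up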
# AI-2 QS mod: Vibrio harveyi AI-2 quorum sensing modulators, primary screen, JMH597 strain, luminescence/OD600 ratio. activity change, % at 7.5 µM. Vibrio harveyi JMH597 AI-2 luminescence/OD600 ratio, 9 h; stronger effect = lower value; strain lacks LuxN and CqsS sensors; 0 = neutral-control median. 300,000 compounds, 0.4% hits. AID 2094, 2009; in the data active = activity change below about -75%, passing the limit was not always enough; inconclusive = no clear call, values can overlap the other calls;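 also: luminescence divided by OD600 gain over 9 h not by final OD600 alone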
# eIF4H FP inh: human eIF4H binding inhibitors, primary screen, translation initiation inhibitor project, biochemical, uHTS, fluorescence polarization. inhibition, % at 35 µM. 290,000 compounds, 0.94% hits. eIF4H fluorescence polarization binding assay;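 also: calls also rest on retests at 20 µM and on dose response follow-up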
# PHOSPHO1 inh: PubChem AID 1565 | Phosphoethanolamine/phosphocholine phosphatase (Homo sapiens), Q8TCT1 | recombinant PHOSPHO1, absorbance phosphatase assay | inhibition, % at 13.3 µM | 290,000 compounds, 1.1% hits; in the data active = inhibition above about 60%
# * marks the source's active call; other numbers are inactive results; i = inactive; ? = inconclusive; / = no result given; + = active, no number. Unless noted, no rule for the calls is given here.
SMILES,PABP1 MLLE inh,ABCB6 inh 2,PABP polyA inh,AI-2 QS mod,eIF4H FP inh,PHOSPHO1 inh
O=C(O)CCCCCN1C(=O)C(O)=C(C(=O)/C=C/c2ccccc2)C1c1ccccc1[N+](=O)[O-] (stereo not given),47*,101,i,32,4,37
COc1ccc([C@H]2CC(=O)C[C@@H](CCn3nnc4ccccc43)O2)cc1,/,121,/,/,/,/
Cc1cc2c(n1-c1ccc(C(=O)O)cc1)CCCCC2,/,/,+,14,91*,-8
Cc1ccc(Sc2ccc(N)cc2C#N)cc1,7,102,/,-81*,/,/
CCN(CC)c1ccc(NC(=O)c2ccccc2F)cc1S(=O)(=O)Nc1ccccc1OC,30,110,i,8,-5,64*
O=C1Cn2nnc(-c3ccccc3)c2C2c3ccccc3CCN12 (stereo not given),5,96,/,/,/,/
Cc1nc2c([nH]1)C1(CCN(Cc3ccccc3)CC1)C(C#N)=C(N)O2,5,95,+,/,45*,4
[O-]/[N+](=C/c1ccc(F)cc1)c1ccc(Cl)cc1,42*,95,i,-2,-4,-7
COc1ccc(CN2C(=O)COc3ccccc3C2c2nc3ccccc3[nH]2)cc1 (stereo not given),/,99,/,/,/,/
S=c1[nH]nc(Cc2c[nH]c3ccccc23)o1,-72,101,i,38,1,61*
Cc1cccc(NC(=O)c2ncn3c2C(=O)N[C@H](C)C3)c1,-1,99,/,/,/,/
CSc1ccc(CN(C)C(=O)c2cccc(S(=O)(=O)NCc3ccccc3)c2)cc1,7,102,+,30,25,0
COc1ccc2c(c1)CCC/C2=N/OC(=O)c1ccccc1OC,15,98,i,21,40,40
CC(Oc1ccc2c3c(c(=O)oc2c1)CCCC3)C(=O)NC1CC(C)(C)NC(C)(C)C1 (stereo not given),6,95,/,12,/,47
COc1ccc(-c2ccc(-c3noc(-c4cccs4)n3)c(OC)n2)cc1,-47,104,+,9,29*,-10
Cc1cc(C)c2cc(C#N)c(NCCCN)nc2c1,/,104,/,/,/,/
CCCCn1c(NC(=S)Nc2ccccc2)nc2ccccc21,40*,98,i,-2,8,-4
CCc1ccc2[nH]c(=O)c(C3C(C#N)=C(N)Oc4c3ccc3cccnc43)cc2c1 (stereo not given),1,89,i,9,59,89*
COc1ccc(-c2ccc(-c3noc(-c4ccccc4C)n3)c(OC)n2)cc1,-22,103,i,25,44,-42
COc1ccccc1/C=C/C=N/n1c(-c2n[nH]c3c2CCC3)n[nH]c1=S,-37,100,i,18,6,23
CC(=O)NN1C(=O)/C(=C/c2ccc(Br)o2)SC1=S,31,109,i,13,47,87*
O=C(OCn1ncc(Br)c(Br)c1=O)c1ccccc1Cl,-6,46*,i,-72,-8,-4
CCNC(=O)c1cc2c(c(-c3cccc(-c4cccc(C(=O)N(C)C)c4)c3)n1)[C@@H](CCO)N(S(=O)C(C)(C)C)C2 (stereo not given in full),-35,125,/,/,/,/
Cc1ccc(N2CCN(C(=S)c3ccc(N(C)C)cc3)CC2)cc1,13,111,i,19,-11,66*
Oc1c(C(c2ccco2)N2CCN(C(c3ccccc3)c3ccccc3)CC2)sc2ncnn12 (stereo not given),3,100,i,18,24,88*
SMILES,PABP1 MLLE inh,ABCB6 inh 2,PABP polyA inh,AI-2 QS mod,eIF4H FP inh,PHOSPHO1 inh
O=C(/C=C/c1ccco1)N/C(=C\c1ccco1)C(=O)NCCc1nc2ccccc2[nH]1,-3,98,+,1,77*,-9
CC(C)(C)C(=O)[C@@H]1[C@@H]2C(=O)N(Cc3ccccc3)C(=O)[C@@H]2[C@H]2c3ccccc3C=CN12,/,/,i,/,13,26
C=CCn1c(-c2cccn(Cc3cccc(Cl)c3)c2=O)n[nH]c1=S,16,100,i,17,-1,98*
CCOC(=O)N1CCC(NS(=O)(=O)c2ccc3c(c2)oc(=O)n3C)CC1,0,116,+,6,67*,4
C/C(=N\O)c1c(O)cc(-c2ccccc2)n(-c2ccccc2)c1=O,-7,99,i,-3,5,25
FC(F)(F)c1cccc(Cc2noc(CN3CCCC(OCc4ccccn4)C3)n2)c1 (stereo not given),-7,101,i,13,-7,64*
CCCCNC(=O)c1onc(CSc2ccc(OC)cc2)c1C(=O)O,9,101,i,18,-3,98*
COc1ccc(-n2c(COc3ccc(C)cc3)nnc2SCC(N)=O)cc1,-130,102,i,-1,-3,95*
CCC1(c2ccccc2)NC(=O)N(CC(=O)Nc2ccc(S(=O)(=O)N3CC(C)CC(C)C3)cc2)C1=O (stereo not given),-2,100,/,30,/,/
O=C(CBr)N1CCc2ccccc2C(c2ccccc2)C1 (stereo not given),-126,99,i,3,84*,12
CC(=O)NC(C)(c1ccccc1)c1nc(-c2cccc(F)c2)cs1 (stereo not given),-4,101,/,/,/,/
CCN1CSC(=S)N(Cc2ccc(OC)cc2)C1,40*,87,i,11,3,34
CCN(CC)C(=O)CSC1=C(C#N)C(c2cccs2)C=C(C)N1 (stereo not given),-25,94,i,43,11,94*
CCCCCCn1c(=O)n2n(c1=O)C[C@]1(OC(=O)NCc3ccco3)CN(S(=O)(=O)c3ccc(C)cc3)C[C@]1(O)C2,0,90,/,/,/,/
O=C(NC(=S)Nc1cccc(Cl)c1N1CCCCC1)c1cccs1,29,95,i,4,7,0
Cc1cc(C)c(C(O)c2ncc(-c3cccc(F)c3)[nH]2)c(C)c1 (stereo not given),-10,91,/,/,/,/
O=c1c2cccc(Cl)c2nc2n1Cc1ccccc1-2,31,100,i,21,-10,81*
Cc1ccc(N2C(=O)CC(Sc3ccccc3C(=O)O)C2=O)cc1 (stereo not given),50*,102,i,21,1,-1
O=Cc1cccn1-c1cccc([N+](=O)[O-])c1,4,91,i,14,4,30
O=C(COC(=O)c1ccc(Br)o1)Nc1cccc(S(=O)(=O)N2CCCCC2)c1,-21,95,/,/,/,/
O=C(NC(=S)N1CCCC1)c1ccccc1Cl,25,96,i,1,5,10
O=c1cc(CSc2n[nH]c(-c3ccncc3)n2)nc2sccn12,-3,95,i,20,63*,42
Cc1cc(C(=O)CSc2n[nH]c(N)n2)c(C)n1-c1ccc(F)cc1,-8,98,+,13,76*,-3
O=S(=O)(c1ccc2c(c1)OCCO2)N1CCN(Cc2ccc3c(c2)OCO3)CC1,0,95,i,2,1,10

# From PubChem BioAssay
